A number with no mark means an inactive call.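 The calls were made as follows: active = AUC reduced over 20% with Padj below 0.05 in at least 2 of 3 replicates; inactive = otherwise.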
Experiments:
Roseburia intestinalis = experiment: growth AUC relative to DMSO control (median of replicates) (fraction); higher = more growth (less inhibition), active = hit call of the paper; details: 20 µM; 24 h
Procedure, shortened: (§1)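 Hourly OD600 readings over 24 h tracked anaerobic gut bacterial monocultures grown at 37 °C in mGAM from OD600 0.05 with 20 µM compound (1% DMSO). After the minimum OD was set to 0, area under the growth curve was normalised to the plate median of solvent-only wells, or to row and column medians on the industrial chemical plate. Values are medians of three biological replicates grown on separate days.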

Streptococcus salivarius = experiment: as above; details: 20 µM; 24 h
Procedure, shortened: as §1

SMILES: NCP(=O)(O)O
- growth AUC (Roseburia intestinalis): 1.04
- growth AUC (Streptococcus salivarius): 1.02

SMILES: Oc1cccc2cccnc12
- growth AUC (Roseburia intestinalis): 1
- growth AUC (Streptococcus salivarius): 0.995

SMILES: CCCC1COC(Cn2cncn2)(c2ccc(Cl)cc2Cl)O1 (configuration not stated)
- growth AUC (Roseburia intestinalis): 0.995
- growth AUC (Streptococcus salivarius): 0.964

SMILES: CP(=O)(O)CCC(N)C(=O)[O-].[NH4+] (configuration not stated)
- growth AUC (Roseburia intestinalis): 1.06
- growth AUC (Streptococcus salivarius): 1.01

SMILES: C[C@@H](Oc1ccc(Oc2ncc(C(F)(F)F)cc2Cl)cc1)C(=O)O
- growth AUC (Roseburia intestinalis): 0.981
- growth AUC (Streptococcus salivarius): 0.999

SMILES: COP(=O)(OC)C(O)C(Cl)(Cl)Cl (configuration not stated)
- growth AUC (Roseburia intestinalis): 1
- growth AUC (Streptococcus salivarius): 1.02

SMILES: CC(C)(C)c1ccc(CCOc2ncnc3ccccc23)cc1
- growth AUC (Roseburia intestinalis): 0.901
- growth AUC (Streptococcus salivarius): 0.975

SMILES: C#CCOc1ccc(CCNC(=O)C(OCC#C)c2ccc(Cl)cc2)cc1OC (configuration not stated)
- growth AUC (Roseburia intestinalis): 0.959
- growth AUC (Streptococcus salivarius): 0.984

SMILES: COc1cc(OC)nc(Sc2cccc(Cl)c2C(=O)O)n1
- growth AUC (Roseburia intestinalis): 0.984
- growth AUC (Streptococcus salivarius): 0.973

SMILES: CCOP(=S)(OCC)Oc1ccc(S(C)=O)cc1 (configuration not stated)
- growth AUC (Roseburia intestinalis): 1.02
- growth AUC (Streptococcus salivarius): 1.03

SMILES: O=C(NC(=O)c1c(F)cccc1F)Nc1ccc(OC(F)(F)C(F)OC(F)(F)F)c(Cl)c1 (configuration not stated)
- growth AUC (Roseburia intestinalis): 1.06
- growth AUC (Streptococcus salivarius): 1.01

SMILES: c1nc[n]([Sn]([CH]2CCCCC2)([CH]2CCCCC2)[CH]2CCCCC2)n1
- growth AUC (Roseburia intestinalis): 0.654 (active)
- growth AUC (Streptococcus salivarius): 1.01

SMILES: O=c1oc2ccccc2c(O)c1C(CC(O)c1ccc(-c2ccc(Br)cc2)cc1)c1ccccc1 (configuration not stated)
- growth AUC (Roseburia intestinalis): 0.654 (active)
- growth AUC (Streptococcus salivarius): 0.553 (active)

SMILES: CC(C)(C)C(O)(CCc1ccc(Cl)cc1)Cn1cncn1 (configuration not stated)
- growth AUC (Roseburia intestinalis): 1.1
- growth AUC (Streptococcus salivarius): 1.01

SMILES: N#Cc1c(O)c(Cl)c(Cl)c(C#N)c1Cl
- growth AUC (Roseburia intestinalis): 1.06
- growth AUC (Streptococcus salivarius): 1

SMILES: O=C(O)c1cc(Cl)ccc1Cl
- growth AUC (Roseburia intestinalis): 0.993
- growth AUC (Streptococcus salivarius): 1.01

SMILES: N#CN=C1SCCN1Cc1ccc(Cl)nc1
- growth AUC (Roseburia intestinalis): 1.01
- growth AUC (Streptococcus salivarius): 1.01

SMILES: CCCCCCCCSC(=O)Oc1cc(Cl)nnc1-c1ccccc1
- growth AUC (Roseburia intestinalis): 1.06
- growth AUC (Streptococcus salivarius): 0.963

SMILES: O=C(NC(=O)c1ccccc1Cl)Nc1ccc(OC(F)(F)F)cc1
- growth AUC (Roseburia intestinalis): 0.918
- growth AUC (Streptococcus salivarius): 0.951

SMILES: CCNc1nc(Cl)nc(NC(C)C)n1
- growth AUC (Roseburia intestinalis): 1.09
- growth AUC (Streptococcus salivarius): 0.966

SMILES: CC(C)OC(=O)Nc1ccccc1
- growth AUC (Roseburia intestinalis): 1.06
- growth AUC (Streptococcus salivarius): 1.01

SMILES: COP(=S)(OC)Oc1ccc([N+](=O)[O-])cc1
- growth AUC (Roseburia intestinalis): 0.917
- growth AUC (Streptococcus salivarius): 0.968

SMILES: COc1cccc(C(=O)NN(C(=O)c2cc(C)cc(C)c2)C(C)(C)C)c1C
- growth AUC (Roseburia intestinalis): 0.985
- growth AUC (Streptococcus salivarius): 0.966

SMILES: CC(Oc1ccc(Cl)cc1Cl)C(=O)O (configuration not stated)
- growth AUC (Roseburia intestinalis): 0.978
- growth AUC (Streptococcus salivarius): 0.981

SMILES: COC(=O)C(C)Oc1ccc(Oc2ccc(Cl)cc2Cl)cc1 (configuration not stated)
- growth AUC (Roseburia intestinalis): 0.984
- growth AUC (Streptococcus salivarius): 0.984

SMILES: NCCO.O=C(O)c1nc(Cl)ccc1Cl
- growth AUC (Roseburia intestinalis): 1.03
- growth AUC (Streptococcus salivarius): 1.05

SMILES: FC(F)C(F)(F)OCC(Cn1cncn1)c1ccc(Cl)cc1Cl (configuration not stated)
- growth AUC (Roseburia intestinalis): 0.956
- growth AUC (Streptococcus salivarius): 0.996

SMILES: c1coc(-c2nc3ccccc3[nH]2)c1
- growth AUC (Roseburia intestinalis): 1.04
- growth AUC (Streptococcus salivarius): 0.984

SMILES: CC(=O)CC(c1ccco1)c1c(O)c2ccccc2oc1=O (configuration not stated)
- growth AUC (Roseburia intestinalis): 0.975
- growth AUC (Streptococcus salivarius): 0.989

SMILES: CCCSP(=S)(OCC)Oc1ccc(Cl)cc1Cl (configuration not stated)
- growth AUC (Roseburia intestinalis): 1.08
- growth AUC (Streptococcus salivarius): 0.973

SMILES: COC(=O)c1ccccc1CS(=O)(=O)NC(=O)Nc1nc(OC)cc(OC)n1
- growth AUC (Roseburia intestinalis): 0.964
- growth AUC (Streptococcus salivarius): 1.01

SMILES: CS(=O)(=O)c1ccc(C(=O)C2C(=O)CCCC2=O)c(Cl)c1
- growth AUC (Roseburia intestinalis): 1.04
- growth AUC (Streptococcus salivarius): 0.994

SMILES: COCc1c(F)c(F)c(COC(=O)C2C(C=C(C)C)C2(C)C)c(F)c1F (configuration not stated)
- growth AUC (Roseburia intestinalis): 1
- growth AUC (Streptococcus salivarius): 1.06

SMILES: CNC(=O)CSP(=S)(OC)OC
- growth AUC (Roseburia intestinalis): 0.982
- growth AUC (Streptococcus salivarius): 0.968

SMILES: Cc1cc(C2CC2)nc(Nc2ccccc2)n1
- growth AUC (Roseburia intestinalis): 0.947
- growth AUC (Streptococcus salivarius): 1.03

SMILES: O=c1[nH]c(Cl)c(Cl)cc1Cl
- growth AUC (Roseburia intestinalis): 0.993
- growth AUC (Streptococcus salivarius): 0.998

— the supplement of paper PMC12669032
